Bioassay records (PubChem)
This is a sample that favours compounds with a hit; in the whole collection about 3.2% have one here.
MsrA inh: bovine MsrA enzyme inhibitors, primary screen, biochemical, absorbance, HTS | Methionine sulfoxide reductase A (Bos taurus) | purified bovine MsrA, absorbance read-out | inhibition, % at 15.5 µM | actives 0.75% (n = 360,000); in the data active = inhibition above about 4.5%;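 also: 0% = vehicle wells with enzyme and 100% = reference inhibitor wells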
rCAG RNA binder: binders of r(CAG) RNA repeats, primary screen, biochemical, fluorescence | r(CAG) RNA repeat, TO-PRO-1 dye displacement fluorescence | actives 1.3% (n = 370,000) | inhibition, % at 3 µM;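 active = inhibition above the plate cutoff, the mean of all test compounds on that plate plus 3 SD, cut at about 35% in these data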;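 also: 0% = DMSO alone and 100% = 100 µM mitoxantrone as full dye displacement; higher means more dye released from RNA so lower well fluorescence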
NadD block: inhibitors of S. aureus NadD, primary screen, biochemical, colorimetric, uHTS; purified NadD enzyme, colorimetric absorbance read-out; AID 602399, 2012; actives 0.78% (n = 360,000); inhibition, % at 20 µM; in the data active = inhibition above about 26%
Pemphigus Ab inh: inhibitors of pemphigus antibody binding to DSG3, primary screen, biochemical, bead-based, flow cytometry, scFv-GFP | DSG3-coupled beads, scFv-anti-DSG3-GFP binding; active compounds read low | binding (percent of control), % at 10 µM | actives 0.48% (n = 310,000);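 active = binding more than 3 SD below its plate's average and above zero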;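 also: hits lower antibody fragment binding to DSG3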
Target sequence (P32926 whole entry, looked up, the tested form may be a part): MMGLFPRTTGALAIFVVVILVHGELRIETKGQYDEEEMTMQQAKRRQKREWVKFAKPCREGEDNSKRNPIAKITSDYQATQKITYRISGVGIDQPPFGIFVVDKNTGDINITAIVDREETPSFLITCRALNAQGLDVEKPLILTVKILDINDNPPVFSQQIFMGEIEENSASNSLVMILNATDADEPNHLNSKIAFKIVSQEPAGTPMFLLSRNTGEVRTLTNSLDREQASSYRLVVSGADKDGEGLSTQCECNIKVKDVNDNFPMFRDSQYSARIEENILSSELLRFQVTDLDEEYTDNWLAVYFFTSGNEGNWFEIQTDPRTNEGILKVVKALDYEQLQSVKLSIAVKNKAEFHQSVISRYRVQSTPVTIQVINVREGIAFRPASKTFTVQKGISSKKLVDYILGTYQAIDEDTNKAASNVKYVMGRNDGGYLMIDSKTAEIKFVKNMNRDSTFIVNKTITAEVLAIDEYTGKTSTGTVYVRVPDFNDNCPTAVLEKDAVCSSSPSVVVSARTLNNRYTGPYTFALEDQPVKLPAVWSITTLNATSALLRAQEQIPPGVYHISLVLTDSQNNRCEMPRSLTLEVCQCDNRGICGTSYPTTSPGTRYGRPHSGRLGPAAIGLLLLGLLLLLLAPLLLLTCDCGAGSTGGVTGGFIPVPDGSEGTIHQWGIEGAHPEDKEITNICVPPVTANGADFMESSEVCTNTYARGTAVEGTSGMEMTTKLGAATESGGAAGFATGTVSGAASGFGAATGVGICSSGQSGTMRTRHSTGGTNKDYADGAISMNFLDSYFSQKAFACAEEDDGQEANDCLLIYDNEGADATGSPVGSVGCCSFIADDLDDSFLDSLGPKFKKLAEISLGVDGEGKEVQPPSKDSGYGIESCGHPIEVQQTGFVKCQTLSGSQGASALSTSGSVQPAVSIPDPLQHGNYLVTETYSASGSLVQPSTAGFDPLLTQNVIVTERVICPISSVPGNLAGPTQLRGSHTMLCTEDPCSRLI
bovine MsrA act: bovine MsrA enzyme activators, primary screen, biochemical, absorbance, HTS | purified bovine MsrA, absorbance read-out | activation, % at 10.6 µM | actives 0.3% (n = 360,000); in the data active = activation above about 7.5%;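 also: 0% = vehicle and 100% = reference activator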
DAGLB inhibitor: DAGLB lipase inhibitors, primary screen, biochemical, fluorescence, HTS | Diacylglycerol lipase-beta (Homo sapiens), Q8NCG7 | HEK293T DAGLB membrane lysate, EnzChek fluorogenic substrate | inhibition, % at 5.17 µM | actives 0.059% (n = 340,000); in the data active = inhibition above about 34%;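 also: 0% = enzyme with vehicle and 100% = wells lacking enzyme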
NadD conf: inhibitors of S. aureus NadD, confirmation, biochemical, colorimetric, single concentration | shares compounds with NadD block | purified S. aureus NadD, colorimetric enzyme assay | inhibition, % at 20 µM | actives 13% (n = 2,000) | AID 624309, 2012; in the data active = inhibition mostly above about 42%, no sharp cut-off; inactive = mostly below about 42%
* = called active by the depositor; ! = a repeat was not active.

For Nc1cc(-c2ccccc2)nn1S(=O)(=O)c1ccc(F)cc1 the results were MsrA inh 0.5, rCAG RNA binder 3.2, NadD block -3.3, Pemphigus Ab inh 102.2, bovine MsrA act -2.1 and DAGLB inhibitor 0.4.
Nc1[nH]c(C(=O)c2ccccc2)c(-c2ccccc2Br)c1C(=O)NCc1ccc(-c2ccccc2)cc1 was read as MsrA inh 1.2, rCAG RNA binder 18.1, NadD block 36.1*, bovine MsrA act -3.5 and NadD conf 50.2*.
COc1ccccc1CNC(=O)/C=C/c1ccc(Br)o1 was read as MsrA inh -0.2, rCAG RNA binder 9.0, NadD block 31.8*, Pemphigus Ab inh 97.0, bovine MsrA act 2.2, DAGLB inhibitor 0.3 and NadD conf 29.7.
Screening O=C(NC1CCCC1)C1c2ccccc2OCC(=O)N1CCc1c[nH]c2ccccc12 (stereo not drawn) returned MsrA inh -0.8, rCAG RNA binder 2.0, NadD block 1.4 and bovine MsrA act -1.2.
`COc1cc(C(=O)N/C(=C\c2cn(S(=O)(=O)N(C)C)c3ccccc23)C(=O)NCCCO)cc(OC)c1OC` gave MsrA inh 1.4, rCAG RNA binder 2.5, NadD block 1.0, Pemphigus Ab inh 98.6, bovine MsrA act -2.6 and DAGLB inhibitor -1.6.
COc1ccccc1NS(=O)(=O)c1cc(NC(=O)c2sc3cc(Cl)ccc3c2Cl)ccc1C was read as MsrA inh 1.3, rCAG RNA binder 6.5, NadD block 23.8, Pemphigus Ab inh 97.6, bovine MsrA act -3.5 and DAGLB inhibitor -1.8.
For CC(C)c1ccc2oc(-c3ccc(NC(=O)c4ncn[nH]4)cc3)nc2c1 the results were MsrA inh 0.3, rCAG RNA binder 10.0, NadD block 38.7*, Pemphigus Ab inh 92.9, DAGLB inhibitor 2.7 and NadD conf 8.7.
For Cc1cc2nc(/N=C(\N)NC(=O)N3c4ccccc4Sc4ccccc43)nc(C)c2cc1C the results were MsrA inh 0.0, rCAG RNA binder 16.5, NadD block 26.7*!, Pemphigus Ab inh 114.1, bovine MsrA act -2.9, DAGLB inhibitor -1.7 and NadD conf 7.5.
For CCCCn1nnnc1C(c1cc2ccccc2o1)N(C)CCc1ccccc1 (stereo not drawn) the results were MsrA inh -0.3, rCAG RNA binder 1.4, NadD block 9.9 and bovine MsrA act -3.5.
CCCCOc1ccccc1NC(=O)CC1Nc2ccccc2NC1=O (stereo not drawn) was read as MsrA inh 0.3, rCAG RNA binder 17.4, NadD block 31.2*, Pemphigus Ab inh 92.0, bovine MsrA act -3.3, DAGLB inhibitor 9.5 and NadD conf 33.9.
Screening O=C(CCOc1ccccc1)Nc1nnc(-c2ccc3c(c2)OCCO3)o1 returned MsrA inh 1.3, rCAG RNA binder 2.5, NadD block 2.9, bovine MsrA act 0.5 and DAGLB inhibitor -8.1.
COC(=O)[C@]12C[C@H](CC(=O)NCCC(C)C)C(=O)N(CCC3=CCCCC3)C1=C[C@H](C(C)(C)C)O[C@@H]2C was read as MsrA inh -0.2 and rCAG RNA binder 4.5.
For Cc1cccc(C)c1-n1nnnc1-c1nc2cc3ccccc3cc2[nH]c1=O the results were MsrA inh 0.7, rCAG RNA binder 9.4, NadD block 26.9 and bovine MsrA act -1.1.
For COc1ccc(S[C@]2(C(=O)N3CCCC3)CC(=O)N(c3ccccc3OC)[C@@H]2c2ccc(OC)cc2)cc1 the results were rCAG RNA binder 6.6.
Screening O=C(Nc1ccc2oc(-c3cccc4ccccc34)nc2c1)c1ncn[nH]1 returned MsrA inh 2.0, rCAG RNA binder 6.7, NadD block 26.8*, Pemphigus Ab inh 107.5, bovine MsrA act -1.1, DAGLB inhibitor 0.0 and NadD conf -1.6.
For FC(F)(F)c1cc(Cl)c2nc(-c3ccco3)c(Cc3ccccc3C(F)(F)F)n2c1 the results were MsrA inh -0.8, rCAG RNA binder 58.4*, NadD block 42.7*, bovine MsrA act -6.0 and NadD conf 10.8.
Screening Cc1ccc(CNC(=O)C(=O)NCC2CCCO2)cc1 (stereo not drawn) returned MsrA inh -0.8, rCAG RNA binder -3.0, NadD block -2.0, Pemphigus Ab inh 96.7, bovine MsrA act -7.5 and DAGLB inhibitor -1.2.
For CCOC(=O)Nc1ccc2c(CN3CCN(S(=O)(=O)c4ccc(C(C)C)cc4)CC3)cc(=O)oc2c1 the results were MsrA inh -0.7, rCAG RNA binder 5.1, NadD block 49.8*, Pemphigus Ab inh 101.6, bovine MsrA act -3.0, DAGLB inhibitor 0.1 and NadD conf 6.3.
Cc1ccc(OCc2nnc(SCC(=O)Nc3ccc(S(N)(=O)=O)cc3)n2-c2ccc(Cl)cc2)cc1 was read as rCAG RNA binder 10.8.
`CN(c1ccccc1)S(=O)(=O)c1ccc(Cl)c(C(=O)Nc2ccc(-c3nc4ccccc4[nH]3)cc2)c1` gave MsrA inh 4.3, rCAG RNA binder 21.0, NadD block 33.5*, Pemphigus Ab inh 91.8, bovine MsrA act -4.2, DAGLB inhibitor 1.8 and NadD conf 39.6.
For O=C(/C=C\c1ccco1)NC(=S)Nc1ccccc1O the results were MsrA inh 2.9, rCAG RNA binder 25.9, NadD block -3.7, Pemphigus Ab inh 97.1, bovine MsrA act -4.2 and DAGLB inhibitor -0.3.
Screening COc1ccc(OCC(=O)O/N=C(\N)c2ccc(OC)cc2)cc1 returned MsrA inh -0.9, rCAG RNA binder -7.9, NadD block -6.6, Pemphigus Ab inh 102.6, bovine MsrA act -3.0 and DAGLB inhibitor -21.8.
Screening CCOc1ccc(/C=C/C2=Cc3c(sc(NC(=O)CSc4n[nH]c(N)n4)c3C#N)C(C)(C)C2)cc1 returned MsrA inh 0.6, rCAG RNA binder 43.2*, NadD block 58.0*, Pemphigus Ab inh 80.6*, bovine MsrA act -3.9, DAGLB inhibitor -1.2 and NadD conf 26.1.
